Test results as given in PubChem BioAssay AID1159580 (chemical genetic matrix, 2015).
Several values for one entry are separate records, joined by “and”; a condition that tells them apart may be missing. Identical values can stand only once. Among all 5,500 compounds or so, about 2,000 (36%) were called active. Roughly 18% stayed inconclusive and do not appear here. No stated cut-off is given here; in the data, active means normalized growth mostly below about 0.91 (no sharp cut-off); inconclusive means no clear call, values can overlap the other calls; inactive means mostly above about 0.92. Some of the results follow.

Assay: chemical genetic growth profiling, strain panel (AID 1159580);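 further: tested at 20 µM; growth read once vehicle control cultures reached saturation at 30 °C; 1 = growth at the plate median or of vehicle wells; lower values mean less growth of the strain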
Details: S. cerevisiae deletion strains, growth OD

Measured: normalized growth

C[C@]12CCC(=O)C=C1C=CC1C2CC[C@@]2(C)C1CC[C@@]2(O)CCC(=O)O (stereo partly specified)
inactive: locus YAL013W, strain DEP1, active compounds read low 1 | locus YAL021C, strain ccr4, active compounds read low 1.02 | locus YAL026C, strain drs2, active compounds read low 1.01 | locus YAL030W, strain snc1, active compounds read low 1.02 | locus YBL061C, strain skt5, active compounds read low 1.03 | locus YBR009C, strain hhf1, active compounds read low 0.997 | locus YBR021W, strain FUR4, active compounds read low 0.985 | locus YBR023C, strain chs3, active compounds read low 1.02 | locus YBR171W, strain sec66, active compounds read low 1.03 | locus YBR229C, strain ROT2, active compounds read low 0.991 | locus YBR231C, strain swc5, active compounds read low 1.01 | locus YBR279W, strain paf1, active compounds read low 1.03 | locus YCL011C, strain gbp2, active compounds read low 1.03 | locus YCL016C, strain dcc1, active compounds read low 1.01 | locus YCL029C, strain bik1, active compounds read low 0.963 | locus YCL069W, strain vba3, active compounds read low 1.04 | locus YCR088W, strain abp1, active compounds read low 1.03 | locus YDL005C, strain med2, active compounds read low 1.03 | locus YDL035C, strain GPR1, active compounds read low 1.02 | locus YDL040C, strain nat1, active compounds read low 1.04 | locus YDL074C, strain BRE1, active compounds read low 0.969 | locus YDL101C, strain DUN1, active compounds read low 0.982 | locus YDL134C, strain PPH21, active compounds read low 0.99 | locus YDL185W, strain tfp1, active compounds read low 0.982 | locus YDL192W, strain arf1, active compounds read low 0.997 | locus YDR001C, strain nth1, active compounds read low 1.01 | locus YDR069C, strain doa4, active compounds read low 1.01 | locus YDR101C, strain arx1, active compounds read low 0.98 | locus YDR137W, strain rgp1, active compounds read low 0.986 | locus YDR150W, strain NUM1, active compounds read low 1 | locus YDR159W, strain sac3, active compounds read low 0.982 | locus YDR162C, strain NBP2, active compounds read low 1 | locus YDR195W, strain ref2 1.02 | locus YDR297W, strain sur2, active compounds read low 1.02 | locus YDR318W, strain mcm21, active compounds read low 0.986 | locus YDR334W, strain swr1, active compounds read low 1.04 | locus YDR335W, strain msn5, active compounds read low 1.03 | locus YDR388W, active compounds read low 0.988 | locus YDR392W, strain spt3, active compounds read low 0.978 | locus YDR502C, strain sam2, active compounds read low 0.989 | locus YEL003W, strain gim4, active compounds read low 1.02 | locus YEL037C, strain rad23, active compounds read low 1.04 | locus YEL061C, strain CIN8 (second series), active compounds read low 1.02 | locus YEL061C, strain CIN8, active compounds read low 0.999 | locus YER015W, strain faa2, active compounds read low 1.04 | locus YER016W, strain bim1, active compounds read low 1 | locus YER110C, active compounds read low 0.986 | locus YER111C, strain swi4, active compounds read low 1.03 | locus YER155C, strain BEM2 (second series), active compounds read low 1.02 | locus YER155C, strain BEM2, active compounds read low 0.986 | locus YER167W, strain BCK2, active compounds read low 1.01 | locus YFR010W, strain ubp6, active compounds read low 1.04 | locus YGL078C, strain dbp3, active compounds read low 0.983 | locus YGL086W, strain mad1, active compounds read low 1 | locus YGL167C, strain pmr1, active compounds read low 1.02 | locus YGL173C, strain kem1, active compounds read low 1.01 | locus YGL227W, strain vid30, active compounds read low 1.01 | locus YGL240W, strain doc1, active compounds read low 0.968 | locus YGL248W, strain PDE1, active compounds read low 0.994 | locus YGL253W, strain hxk2, active compounds read low 1.03 | locus YGR078C, strain PAC10, active compounds read low 0.987 | locus YGR135W, strain pre9, active compounds read low 0.988 | locus YGR229C, strain SMI1, active compounds read low 1.03 | locus YGR252W, strain gcn5, active compounds read low 1.07 | locus YHR013C, strain ard1, active compounds read low 1.02 | locus YHR027C, strain rpn1, active compounds read low 1.02 | locus YHR030C, strain SLT2, active compounds read low 0.996 and 1.06 | locus YHR079C, strain IRE1 (second series), active compounds read low 0.991 | locus YHR079C, strain IRE1, active compounds read low 1.08 | locus YHR094C, strain hxt1, active compounds read low 0.993 | locus YHR129C, strain ARP1, active compounds read low 0.986 | locus YHR142W, strain chs7, active compounds read low 1.05 | locus YHR200W, strain rpn10, active compounds read low 0.984 | locus YIL066C, strain RNR3, active compounds read low 0.982 | locus YIL073C, strain SPO22, active compounds read low 0.975 | locus YIL125W, strain kgd1, active compounds read low 1.01 | locus YIR030C, strain dcg1, active compounds read low 0.991 | locus YJL092W, strain hpr5, active compounds read low 1.03 | locus YJL095W, strain BCK1 (second series), active compounds read low 1.03 | locus YJL095W, strain BCK1, active compounds read low 0.956 and 1.05 | locus YJL115W, strain asf1, active compounds read low 1.03 | locus YJL129C, strain trk1, active compounds read low 1.06 | locus YJL134W, strain LCB3, active compounds read low 0.997 | locus YJL154C, strain vps35, active compounds read low 1.01 | locus YJL164C, strain tpk1, active compounds read low 1.01 | locus YJL166W, strain qcr8, active compounds read low 0.996 | locus YJL168C, strain set2, active compounds read low 0.987 | locus YJL187C, strain SWE1 (second series), active compounds read low 0.971 | locus YJL187C, strain SWE1, active compounds read low 1.03 | locus YJR043C, strain POL32, active compounds read low 0.974 | locus YJR066W, strain TOR1, active compounds read low 0.976
